# FXN GAA850 act – increases GAA850 frataxin promoter reporter activity; activation, % at 6 µM; actives 0.56% (n = 360,000); HEK293 lucGAA850 FXN promoter luciferase reporter, 24 h; percent of 10 µM SAHA response; AID 540364;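 active = activation above the average of all compounds screened plus 3 SD, cutoff fixed separately per campaign, cut at about 7.5% in these data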;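 also: 0% = DMSO wells and 100% = 10 µM SAHA wells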
# Gli-Sufu antag – antagonists of Gli-Sufu signaling; actives 0.74% (n = 340,000); Sufu-KO-LIGHT fibroblasts, Gli luciferase reporter luminescence; inhibition, % at 5 µM;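 active = inhibition above about 55%, limit read from the data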;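 also: 0% = DMSO-treated cells and 100% = wells with medium but no cells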
# SMARCA2 act – activators of SMARCA2 function; MG213 cells, MMTV-luciferase reporter, dexamethasone, overnight; activation, % at 9.1 µM; actives 1% (n = 370,000); AID 652017; in the data active = activation above about 7.8%;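 also: 0% = vehicle wells and 100% = reference activator wells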
# GalR3 antag – blocks the human galanin receptor 3 | HEK293 GalR3-CNG cAMP membrane potential fluorescence; galR3 body fused to GalR1 C-terminus | inhibition, % at 3 µM | actives 0.44% (n = 360,000) | AID 651719;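 active = inhibition above the screen-wide average plus 3 SD, cut at about 13% in these data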;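 also: forskolin and galanin both at EC90 stimulate the cells; cAMP rise reported by CNG channel membrane potential dye signal; 0% = forskolin plus galanin with DMSO and 100% = forskolin alone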
# Target sequence (O60755 1-299 limits assumed): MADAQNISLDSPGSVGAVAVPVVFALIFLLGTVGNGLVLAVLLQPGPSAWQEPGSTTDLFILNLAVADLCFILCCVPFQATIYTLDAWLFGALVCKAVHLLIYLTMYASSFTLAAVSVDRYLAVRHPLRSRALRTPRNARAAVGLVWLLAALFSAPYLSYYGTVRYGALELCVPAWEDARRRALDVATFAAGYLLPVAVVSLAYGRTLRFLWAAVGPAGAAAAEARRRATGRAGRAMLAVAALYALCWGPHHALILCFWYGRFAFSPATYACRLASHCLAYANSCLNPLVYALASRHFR
# NR2F2 inh – NR2F2 (human) inhibition, primary screen; P24468; HEK293T NGFI-A luciferase reporter, luminescence; inhibition, % at 8.6 µM; actives 0.7% (n = 370,000); AID 686940;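 active = inhibition above a per-plate cutoff, mean inhibition of test wells between control levels plus 3 SD, cut at about 38% in these data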;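 also: cells cotransfected with COUP-TFII expression vector driving the NGFI-A reporter; 0% = median of COUP-TF2 test wells and 100% = reporter-only cells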
# Cardio protect – protects H9c2 cardiomyocytes from peroxide injury. H2O2 injury protection, ATPLite, 2 h. protection from H2O2 cell death, % at 20 µM. actives 0.63% (n = 360,000);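 active = compounds giving at least 50% protection of heart cells from peroxide-induced death in the single-dose screen, raw or plate-pattern-corrected value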;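 also: 0% = DMSO wells with peroxide and 100% = DMSO wells without peroxide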
# GalR3 antag conf – confirmation of human galanin receptor 3 antagonists. shares compounds with GalR3 antag. HEK293 GalR3 CNG cAMP biosensor, membrane potential fluorescence; galR3 fused to GalR1 carboxy tail; challenged with forskolin and galanin at EC90. inhibition, % at 3 µM. actives 59% (n = 1,600);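 active = inhibition above the primary screen's cutoff, the mean inhibition of all screened compounds plus 3 SD, cut at about 13% in these data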;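 also: 0% = forskolin plus galanin and 100% = forskolin alone with DMSO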
# CNG parental – counter-screen for GalR3 antagonists: nonspecific agonists in parental HEK-CNG cells | shares compounds with GalR3 antag | HEK293-CNG parental cells, cAMP membrane potential fluorescence; normalised: DMSO wells 0%, forskolin wells 100% | activation, % at 3 µM | actives 10% (n = 1,600) | AID 652268; in the data active = activation above about 1.3%
# * marks the source's active call; other numbers are inactive results; x = not tested or not shown. Rows were chosen to be rich in hits. Some 3.4% of all compounds tested hit in one or more screens of this group.
SMILES,FXN GAA850 act,Gli-Sufu antag,SMARCA2 act,GalR3 antag,NR2F2 inh,Cardio protect,GalR3 antag conf,CNG parental
COc1cc(OC)c2c(O)c3c(c(-c4c5c(c(O)c6c(OC)cc(OC)cc46)CO[C@@H](C)[C@H]5O)c2c1)[C@H](O)[C@H](C)OC3,1,9,x,x,x,-1,x,x
CC(C)=CCOc1ccc([C@@H]2COc3c(ccc4c3C=CC(C)(C)O4)C2)c(O)c1,-1,9,-4,19*,20,-14,18*,22*
O=C(COC(=O)c1cccc(Br)c1)Nc1ccc2[nH]c(=O)[nH]c2c1,1,-10,-1,32*,17,-1,49*,0
NC(=O)c1sc2nc(-c3ccco3)ccc2c1N,1,1,4,6,-3,8,x,x
O=C(/C=C/c1cn(-c2ccccc2)nc1-c1cccnc1)NCCN1CCOCC1,1,14,-5,18*,-11,21,14*,0
CCOC(=O)CNC(=O)CNC(=O)c1ccc(OCC(C)C)cc1,0,0,2,86*,9,12,6,0
COc1ccc(CN(CCN2CCOCC2)C(=O)c2cc(F)ccc2F)cc1OC,x,x,-4,x,10,x,x,x
Cn1c(N)c(C(=O)COC(=O)CC(NC(=O)c2ccccc2Cl)c2ccccc2)c(=O)n(C)c1=O (centres undefined),-2,-2,-3,14*,4,27,-4,0
COc1ccc(/C=C/S(=O)(=O)NCCc2ccccc2)c(CNC(=O)OC(C)(C)C)c1,x,x,-3,x,-10,x,x,x
CCOC(=O)[C@]12CCCC=C1N(CCCOC)C(=O)[C@@H]2CC(=O)N1CCCC1,x,x,0,x,-12,x,x,x
CCOc1ncccc1C(=O)OCC(=O)c1ccccc1Br,-1,3,0,16*,11,1,-3,0
CC(=O)NC(Cc1c[nH]c2ccccc12)C(=O)OCC(=O)Nc1ccc2c(c1)OCO2 (centres undefined),-3,-18,1,15*,14,1,6,0
C=CCN1C(=O)[C@H](CC(=O)NCCCC)[C@@]2(C(=O)OCC)CCCC=C12,x,x,-2,x,3,x,x,x
O=C(Nc1ccccc1F)C1CCN(S(=O)(=O)c2cccc3nonc23)CC1,1,-11,-1,-3,5,5,x,x
Cc1ccc(-n2ncc3c(SCc4cccnc4)ncnc32)c(C)c1,-5,33,-9,60*,29,-34,98*,0
O=C(Nc1ccc(F)cc1F)C1CCN(c2ncccn2)CC1,x,x,0,x,-10,x,x,x
Cc1cc(/C=C(\C#N)C(=O)NCc2ccco2)c(C)n1-c1ccc(C(=O)O)cc1,3,-4,3,x,11,-1,8,0
Cc1ccc(C)c(/C=C/C(=O)c2ccccc(=O)c2O)c1,4,15,0,2,17,39,x,x
COc1cc([N+](=O)[O-])cc(/C=N/NC(=O)c2cccnc2)c1O,0,7,-2,54*,-1,33,7,0
O=C(O)c1ccccc1C(=O)c1ccc(F)c(F)c1,0,5,-2,17*,-22,3,2,0
CCC(c1nnnn1C1CCCC1)N(Cc1cccs1)Cc1cc2cc(C)ccc2[nH]c1=O (centres undefined),1,5,-2,2,-34,18,x,x
C/C(=C/C(=O)Nc1cccc(F)c1)N1CCCC1,0,0,0,17*,7,9,0,0
O=C(CN(Cc1cccs1)C(=O)CSc1nnc(COc2ccccc2)o1)NC1CCCCC1,1,3,0,13*,5,-10,1,1
COCCCNC(=O)CN1C(=O)C2CCCCN2C(=O)c2ccccc21 (centres undefined),x,x,-7,x,-3,x,x,x
CCCC(=O)OCCNc1cc(Sc2nc3ccccc3[nH]2)c2nonc2c1[N+](=O)[O-],5,-15,-11,26*,15,-18,35*,0
SMILES,FXN GAA850 act,Gli-Sufu antag,SMARCA2 act,GalR3 antag,NR2F2 inh,Cardio protect,GalR3 antag conf,CNG parental
CCOC(=O)Cn1nnnc1C(C(C)C)N(Cc1cccs1)Cc1cc2cc(C)ccc2[nH]c1=O (centres undefined),4,14,-1,37*,3,-16,28*,1
Cc1ccc(-c2c[n+](CC(=O)Nc3c(C)cccc3C)c3n2CCC3)cc1,0,0,-2,-4,-1,0,x,x
O=C(CN1CCN(Cc2ccccc2F)C1=O)NC1CCCC1,0,8,3,13*,-8,-3,4,0
CC(=O)Nc1ccc(OCC(O)Cn2c3ccccc3c3ccccc32)c(C)c1 (centres undefined),-1,1,-3,15*,29,-1,41*,-2
C[C@@H]1CCCCO[C@@H](CN(C)CC2CCCCC2)[C@@H](C)CN([C@H](C)CO)C(=O)c2cc(NC(=O)Nc3ccc4c(c3)OCO4)ccc2O1,x,x,-3,-7,-9,x,x,x
CCOC(=O)Cc1csc(NC(=O)Cc2ccc(Cl)cc2)n1,-1,-6,-8,-1,-3,-5,x,x
COc1cccc(C(=O)Nc2nc(-c3ccc(S(=O)(=O)N4CCOCC4)cc3)cs2)c1,-6,43,-1,-5,-4,13,x,x
COCCN(C(=O)c1cc(-c2ccncc2)nc2ccccc12)c1c(N)n(CC(C)C)c(=O)[nH]c1=O,3,-18,2,2,-2,5,x,x
CCCC[n+]1c(-c2ccc(Cl)cc2Cl)csc1Nc1ccccc1,2,-20,-2,-3,9,-6,x,x
C[C@H](O)[C@@]1(O)CC[C@H]2[C@@H]3CC[C@@H]4C[C@H](O)CC[C@]4(C)[C@H]3CC[C@@]21C,-1,3,-2,0,14,-2,x,x
O=C1NC(=O)C(c2ccccc2[N+](=O)[O-])=C1Nc1ccc(O)c(Cl)c1,3,-5,-1,13*,7,4,1,0
COc1ccc(/C=N/NC(=O)c2c(C)n(C)c3ccc(OC)cc23)c(OC)c1,0,-2,2,14*,23,8,1,0
O=C(NC1CCCCN(Cc2cccc(C(F)(F)F)c2)C1=O)C1C2CC3CC(C2)CC1C3 (centres undefined),x,x,-1,x,17,x,x,x
COc1cccc(CNS(=O)(=O)c2c(C(=O)N3CCCCC3)c(C)n(C)c2C)c1,1,-22,2,-11,-9,2,x,x
